Experimental data published in the supplement of paper PMC10849652.
Of roughly 8,800 targets only a part is listed; those with a hit were picked by preference. About 0.5% of all pairs of compound and target were hits. Unmarked numbers belong to inactive results.

Assays:
Assay in all cases: log2 fold change, soluble protein after heating vs DMSO (PISA); higher = thermal stabilisation; K562 lysate, 10 uM; active = over 0.2 and 3.5 SD of the protein, either way, in both replicates (recomputed)
vemurafenib = compound: CCCS(=O)(=O)Nc1ccc(F)c(C(=O)c2c[nH]c3ncc(-c4ccc(Cl)cc4)cc23)c1F [vemurafenib]
Procedure, shortened: (§1)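 A 30 min treatment with 10 μM compound was applied to crude K562 extract at 1 mg/mL protein in PBS pH 7.4 with 1 mM MgCl2. Heating for 3 min spanned 48°C-58°C, after which aliquots were pooled, adjusted to 0.5% NP-40 at 4°C and spun at 21,000xg for 90 min. TMTpro 16plex LC-MS/MS of the supernatant, with channel sums equalised, gave values recorded as log-two fold change in thermal stability against solvent controls, from duplicates.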

[1] = compound: CCCS(=O)(=O)Nc1ccc(F)c(C(=O)c2c[nH]c3ncc(Cl)cc23)c1F
Procedure, shortened: as §1

barasertib = compound: CCN(CCCOc1ccc2c(Nc3cc(CC(=O)Nc4cccc(F)c4)[nH]n3)ncnc2c1)CCOP(=O)(O)O [barasertib]
Procedure, shortened: as §1

[2] = compound: CC[C@@H]1C(=O)N(C)c2cnc(Nc3ccc(C(=O)NC4CCN(C)CC4)cc3OC)nc2N1C1CCCC1
Procedure, shortened: as §1

volasertib = compound: CC[C@@H]1C(=O)N(C)c2cnc(Nc3ccc(C(=O)N[C@H]4CC[C@H](N5CCN(CC6CC6)CC5)CC4)cc3OC)nc2N1C(C)C [volasertib]
Procedure, shortened: as §1

[3] = compound: CCn1c(C(=O)N(C2CC2)C2CC2)cc2c3c(ncn3C)c(Nc3cc(C)n(C)n3)nc21
Procedure, shortened: as §1

[4] = compound: CCn1cc(-c2ccnc3[nH]c(-c4cccc(CN(C)C)c4)cc23)c(-c2ccc(NC(=O)N(C)C)cc2)n1
Procedure, shortened: as §1

[5] = compound: CN1CCC(CNc2ccc3ncc(-c4cccc(OC(F)(F)F)c4)n3n2)CC1
Procedure, shortened: as §1

saracatinib = compound: CN1CCN(CCOc2cc(OC3CCOCC3)c3c(Nc4c(Cl)ccc5c4OCO5)ncnc3c2)CC1 [saracatinib]
Procedure, shortened: as §1

sotrastaurin = compound: CN1CCN(c2nc(C3=C(c4c[nH]c5ccccc45)C(=O)NC3=O)c3ccccc3n2)CC1 [sotrastaurin]
Procedure, shortened: as §1

alvocidib = compound: CN1CC[C@H](c2c(O)cc(O)c3c(=O)cc(-c4ccccc4Cl)oc23)[C@H](O)C1 [alvocidib]
Procedure, shortened: as §1

Tubastatin A = compound: CN1CCc2c(c3ccccc3n2Cc2ccc(C(=O)NO)cc2)C1 [Tubastatin A]
Procedure, shortened: as §1

[6] = compound: CNC(=O)C1=CC=CC=C1NC2=NC(=NC=C2Cl)NC3=C(C=C(C=C3)N4CCOCC4)OC
Procedure, shortened: as §1

defactinib = compound: CNC(=O)c1ccc(Nc2ncc(C(F)(F)F)c(NCc3nccnc3N(C)S(C)(=O)=O)n2)cc1 [defactinib]
Procedure, shortened: as §1

[7] = compound: CNc1nc(-c2ccc3c(N)n[nH]c3c2)cc(N2C[C@@H](C(=O)NC3CCCCC3)CC[C@H]2C)n1
Procedure, shortened: as §1

encorafenib = compound: COC(=O)N[C@@H](C)CNc1nccc(-c2cn(C(C)C)nc2-c2cc(Cl)cc(NS(C)(=O)=O)c2F)n1 [encorafenib]
Procedure, shortened: as §1

[8] = compound: COC(=O)[C@H](CCSC)NC(=O)C1=C(C=C(C=C1)NC[C@H](CS)N)C2=CC=CC=C2
Procedure, shortened: as §1

alisertib = compound: COc1cc(Nc2ncc3c(n2)-c2ccc(Cl)cc2C(c2c(F)cccc2OC)=NC3)ccc1C(=O)O [alisertib]
Procedure, shortened: as §1

[9] = compound: COc1cc2nc(-c3cc(F)ccc3O)nc(N[C@@H]3CNC[C@H]3C(C)(C)O)c2cc1OC
Procedure, shortened: as §1

gefitinib = compound: COc1cc2ncnc(Nc3ccc(F)c(Cl)c3)c2cc1OCCCN1CCOCC1 [gefitinib]
Procedure, shortened: as §1

UniProt Q8TDG4, sequence (Q8TDG4 whole entry, looked up): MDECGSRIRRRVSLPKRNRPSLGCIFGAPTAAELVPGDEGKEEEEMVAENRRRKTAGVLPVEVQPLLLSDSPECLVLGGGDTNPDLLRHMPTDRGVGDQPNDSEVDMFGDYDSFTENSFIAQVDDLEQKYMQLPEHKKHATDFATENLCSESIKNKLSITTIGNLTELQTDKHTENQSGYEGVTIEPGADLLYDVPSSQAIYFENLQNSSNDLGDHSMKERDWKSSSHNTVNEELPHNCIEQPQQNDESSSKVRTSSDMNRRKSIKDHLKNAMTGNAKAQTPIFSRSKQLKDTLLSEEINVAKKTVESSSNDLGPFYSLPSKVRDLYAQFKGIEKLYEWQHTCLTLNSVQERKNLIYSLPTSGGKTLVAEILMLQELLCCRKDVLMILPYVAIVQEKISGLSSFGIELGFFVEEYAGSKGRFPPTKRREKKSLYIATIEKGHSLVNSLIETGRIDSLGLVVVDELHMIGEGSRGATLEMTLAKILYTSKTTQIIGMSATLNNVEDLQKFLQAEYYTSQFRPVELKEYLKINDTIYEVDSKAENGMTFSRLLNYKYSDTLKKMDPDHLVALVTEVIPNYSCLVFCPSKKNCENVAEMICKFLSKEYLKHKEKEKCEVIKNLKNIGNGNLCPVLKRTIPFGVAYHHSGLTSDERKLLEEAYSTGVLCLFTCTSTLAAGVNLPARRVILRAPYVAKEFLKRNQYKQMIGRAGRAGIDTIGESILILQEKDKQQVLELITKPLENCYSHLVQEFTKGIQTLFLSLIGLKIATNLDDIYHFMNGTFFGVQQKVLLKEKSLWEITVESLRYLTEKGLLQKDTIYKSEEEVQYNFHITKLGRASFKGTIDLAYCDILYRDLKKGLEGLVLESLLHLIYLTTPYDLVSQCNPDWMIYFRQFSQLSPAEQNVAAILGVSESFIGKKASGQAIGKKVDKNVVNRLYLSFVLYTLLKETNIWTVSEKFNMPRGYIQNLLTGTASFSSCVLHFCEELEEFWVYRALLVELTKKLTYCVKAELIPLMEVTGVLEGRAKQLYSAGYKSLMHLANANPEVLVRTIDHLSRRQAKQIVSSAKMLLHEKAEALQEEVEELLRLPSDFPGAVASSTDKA
UniProt Q8IYU2, sequence (Q8IYU2 whole entry, looked up): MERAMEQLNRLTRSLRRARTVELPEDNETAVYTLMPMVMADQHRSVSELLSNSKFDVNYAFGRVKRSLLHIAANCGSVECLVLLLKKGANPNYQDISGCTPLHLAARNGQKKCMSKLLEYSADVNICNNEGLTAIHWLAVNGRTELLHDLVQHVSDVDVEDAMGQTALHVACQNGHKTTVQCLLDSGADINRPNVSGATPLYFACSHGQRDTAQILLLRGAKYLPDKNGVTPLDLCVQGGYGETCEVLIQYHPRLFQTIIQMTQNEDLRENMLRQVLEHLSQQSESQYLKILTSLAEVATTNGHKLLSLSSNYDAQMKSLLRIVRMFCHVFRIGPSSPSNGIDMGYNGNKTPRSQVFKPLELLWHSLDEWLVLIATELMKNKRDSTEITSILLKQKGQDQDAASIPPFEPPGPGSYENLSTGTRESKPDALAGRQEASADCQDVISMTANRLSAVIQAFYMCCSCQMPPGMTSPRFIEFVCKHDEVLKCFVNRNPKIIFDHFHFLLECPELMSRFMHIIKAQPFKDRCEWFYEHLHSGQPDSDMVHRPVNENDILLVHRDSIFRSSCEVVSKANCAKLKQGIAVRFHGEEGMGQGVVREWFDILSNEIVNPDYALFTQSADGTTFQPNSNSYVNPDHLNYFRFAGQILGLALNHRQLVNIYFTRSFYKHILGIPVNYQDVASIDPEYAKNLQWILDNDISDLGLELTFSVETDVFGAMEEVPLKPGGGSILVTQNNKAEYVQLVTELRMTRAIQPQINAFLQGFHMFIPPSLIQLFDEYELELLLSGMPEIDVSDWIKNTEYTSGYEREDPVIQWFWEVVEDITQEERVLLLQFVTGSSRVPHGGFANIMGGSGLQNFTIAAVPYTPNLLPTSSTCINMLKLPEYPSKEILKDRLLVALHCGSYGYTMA
UniProt P62873, sequence (P62873 whole entry, looked up): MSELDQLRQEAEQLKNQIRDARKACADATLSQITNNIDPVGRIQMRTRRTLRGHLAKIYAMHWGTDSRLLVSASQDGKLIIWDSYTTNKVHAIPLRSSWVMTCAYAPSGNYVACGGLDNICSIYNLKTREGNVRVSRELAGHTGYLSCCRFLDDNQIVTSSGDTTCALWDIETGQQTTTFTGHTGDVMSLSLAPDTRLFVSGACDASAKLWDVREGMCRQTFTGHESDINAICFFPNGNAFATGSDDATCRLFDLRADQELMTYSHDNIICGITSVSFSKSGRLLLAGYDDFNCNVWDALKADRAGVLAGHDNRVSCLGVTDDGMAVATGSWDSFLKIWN
UniProt Q9H0C8, sequence (Q9H0C8 whole entry, looked up): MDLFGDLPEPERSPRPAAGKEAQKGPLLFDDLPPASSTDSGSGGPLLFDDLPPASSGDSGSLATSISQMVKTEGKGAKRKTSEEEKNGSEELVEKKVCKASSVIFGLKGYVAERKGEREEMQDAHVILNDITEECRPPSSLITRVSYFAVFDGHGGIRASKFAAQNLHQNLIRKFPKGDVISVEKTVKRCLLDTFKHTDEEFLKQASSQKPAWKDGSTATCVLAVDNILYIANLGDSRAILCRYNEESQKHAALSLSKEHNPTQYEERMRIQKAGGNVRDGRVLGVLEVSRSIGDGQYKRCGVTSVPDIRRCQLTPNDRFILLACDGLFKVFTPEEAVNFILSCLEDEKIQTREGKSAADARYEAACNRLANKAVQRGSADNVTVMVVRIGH
UniProt Q9UBN7, sequence (Q9UBN7 whole entry, looked up): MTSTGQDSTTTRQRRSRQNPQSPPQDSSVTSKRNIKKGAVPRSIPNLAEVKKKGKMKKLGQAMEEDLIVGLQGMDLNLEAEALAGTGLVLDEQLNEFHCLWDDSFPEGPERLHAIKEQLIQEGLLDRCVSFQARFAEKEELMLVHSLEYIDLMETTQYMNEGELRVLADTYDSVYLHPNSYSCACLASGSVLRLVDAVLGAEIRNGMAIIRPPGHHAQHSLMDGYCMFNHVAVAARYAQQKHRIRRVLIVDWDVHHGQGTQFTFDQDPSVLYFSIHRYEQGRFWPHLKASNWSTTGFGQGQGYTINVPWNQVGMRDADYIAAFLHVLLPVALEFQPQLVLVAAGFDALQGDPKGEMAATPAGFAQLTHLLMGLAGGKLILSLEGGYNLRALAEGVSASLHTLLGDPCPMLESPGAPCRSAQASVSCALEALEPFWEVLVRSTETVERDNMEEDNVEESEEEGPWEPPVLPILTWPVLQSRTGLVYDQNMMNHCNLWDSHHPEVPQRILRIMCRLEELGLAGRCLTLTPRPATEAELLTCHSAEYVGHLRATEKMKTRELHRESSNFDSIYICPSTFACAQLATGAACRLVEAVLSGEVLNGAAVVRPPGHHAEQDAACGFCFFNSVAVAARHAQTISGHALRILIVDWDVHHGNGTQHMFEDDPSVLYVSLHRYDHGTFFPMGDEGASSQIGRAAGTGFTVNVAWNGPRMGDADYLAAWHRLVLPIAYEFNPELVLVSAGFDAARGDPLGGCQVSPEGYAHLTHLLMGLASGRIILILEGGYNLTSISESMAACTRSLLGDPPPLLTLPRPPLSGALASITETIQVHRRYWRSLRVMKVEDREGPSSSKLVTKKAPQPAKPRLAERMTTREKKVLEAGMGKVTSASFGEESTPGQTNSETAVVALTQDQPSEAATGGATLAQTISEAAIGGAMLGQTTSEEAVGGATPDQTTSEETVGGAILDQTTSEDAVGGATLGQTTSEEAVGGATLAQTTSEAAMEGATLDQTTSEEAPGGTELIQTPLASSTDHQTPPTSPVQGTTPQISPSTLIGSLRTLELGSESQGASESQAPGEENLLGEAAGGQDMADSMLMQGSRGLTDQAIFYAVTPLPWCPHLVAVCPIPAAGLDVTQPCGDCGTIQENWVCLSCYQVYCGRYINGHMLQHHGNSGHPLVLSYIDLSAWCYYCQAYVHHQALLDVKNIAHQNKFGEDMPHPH
UniProt Q96SY0, sequence (Q96SY0 whole entry, looked up): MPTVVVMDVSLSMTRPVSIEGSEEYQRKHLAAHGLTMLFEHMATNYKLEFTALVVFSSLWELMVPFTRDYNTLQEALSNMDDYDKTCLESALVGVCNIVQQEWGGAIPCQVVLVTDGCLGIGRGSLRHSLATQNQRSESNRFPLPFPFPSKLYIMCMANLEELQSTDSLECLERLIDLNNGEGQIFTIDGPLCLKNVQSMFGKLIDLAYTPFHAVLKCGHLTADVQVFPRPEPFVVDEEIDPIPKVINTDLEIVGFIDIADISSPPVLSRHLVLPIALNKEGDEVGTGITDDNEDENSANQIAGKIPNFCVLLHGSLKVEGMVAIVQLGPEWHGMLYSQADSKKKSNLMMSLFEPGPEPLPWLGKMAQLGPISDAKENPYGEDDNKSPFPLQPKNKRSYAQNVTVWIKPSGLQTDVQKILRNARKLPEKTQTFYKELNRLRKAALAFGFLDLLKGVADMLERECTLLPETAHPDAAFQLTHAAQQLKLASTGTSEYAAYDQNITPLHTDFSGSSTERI
UniProt Q9NVX0, sequence (Q9NVX0 whole entry, looked up): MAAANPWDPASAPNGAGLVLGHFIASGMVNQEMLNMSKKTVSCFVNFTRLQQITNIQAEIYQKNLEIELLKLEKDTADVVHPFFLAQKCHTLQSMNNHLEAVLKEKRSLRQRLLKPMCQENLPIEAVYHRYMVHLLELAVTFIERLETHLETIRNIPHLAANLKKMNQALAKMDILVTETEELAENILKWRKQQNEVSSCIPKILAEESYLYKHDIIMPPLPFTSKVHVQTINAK
UniProt P13598, sequence (P13598 whole entry, looked up): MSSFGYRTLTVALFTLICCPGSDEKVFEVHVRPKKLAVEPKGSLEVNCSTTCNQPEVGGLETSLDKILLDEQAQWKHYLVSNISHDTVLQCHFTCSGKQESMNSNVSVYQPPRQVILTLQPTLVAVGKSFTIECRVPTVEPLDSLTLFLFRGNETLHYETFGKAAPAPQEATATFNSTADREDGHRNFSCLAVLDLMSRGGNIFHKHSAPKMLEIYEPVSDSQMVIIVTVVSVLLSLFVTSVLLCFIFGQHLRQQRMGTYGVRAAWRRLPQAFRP

Target	log2 fold change (vemurafenib)	log2 fold change [1]	log2 fold change (barasertib)	log2 fold change [2]	log2 fold change (volasertib)	log2 fold change [3]	log2 fold change [4]	log2 fold change [5]	log2 fold change (saracatinib)	log2 fold change (sotrastaurin)	log2 fold change (alvocidib)	log2 fold change (Tubastatin A)	log2 fold change [6]	log2 fold change (defactinib)	log2 fold change [7]	log2 fold change (encorafenib)	log2 fold change [8]	log2 fold change (alisertib)	log2 fold change [9]	log2 fold change (gefitinib)
HELQ (UniProt Q8TDG4)	0.12	-0.064	0.036	0.048	0.01	-0.044	0.038	-0.104	-0.058	0.057	0.059	-0.016	0.045	0.037	0.054	0.046	0.09	0.132	-0.041	-0.177
ICAM2 (UniProt P13598)	-0.036	0.016	0.018	0.03	0.015	-0.017	0.426 (active)	-0.031	0.004	-0.035	0.078	0.017	0.032	0.039	-0.019	-0.026	-0.065	-0.016	0.009	-0.02
INTS14 (UniProt Q96SY0)	-0.046	0.034	-0.021	0.019	-0.013	-0.017	-0.071	0.008	-0.019	0.001	-0.001	-0.066	0.032	0.025	0.02	0.006	-0.1	-0.018	0.015	-0.003
HNRNPL (UniProt P14866)	0.01	0.023	0.021	-0.052	-0.047	0.061	-0.012	-0.056	0.017	0.023	0.035	-0.174	0.016	0.015	-0.02	0	0.073	-0.026	-0.007	-0.019
GTF3C5 isoform 3 (UniProt Q9Y5Q8)	0.024	0.009	-0.011	0.006	-0.018	0.051	-0.025	0.017	0.031	-0.033	-0.005	-0.166	0.029	0.014	-0.012	0.01	0.153	0.004	0.001	-0.004
HACE1 (UniProt Q8IYU2)	0.066	0.07	0.081	0.069	-0.058	0.039	-0.657 (active)	0.252	0.025	-0.154	-0.177	0.006	-0.042	-0.06	0.278	-0.057	0.18	0.061	0.045	-0.152
ILKAP (UniProt Q9H0C8)	-0.037	-0.01	-0.04	-0.048	-0.017	0.002	0.016	0	-0.013	0.021	0.056	-0.067	0	0.03	-0.028	-0.002	0.017	0.067	-0.006	0.005
GOLGA1 (UniProt Q92805)	0.081	0.086	0	0.007	0.121	-0.061	-0.019	-0.04	-0.031	0.071	-0.027	0.051	0.035	-0.017	0.011	0.028	-0.093	-0.017	-0.18	-0.024
HSPA8 (UniProt E9PK54)	-0.047	0.014	-0.113	-0.071	-0.056	0.08	-0.144	0.052	0.108	0.028	-0.047	0.036	-0.066	-0.041	-0.05	-0.025	-0.004	-0.016	0.016	-0.051
HAUS2 (UniProt Q9NVX0)	-0.076	-0.005	0.097	0.018	0.038	0.036	0.141	-0.089	0.048	-0.007	0.069	-0.079	0.041	-0.171	-0.047	0.088	0.043	-0.037	0.014	-0.049
HDAC6 (UniProt Q9UBN7)	-0.02	0.01	-0.017	-0.035	-0.047	-0.023	0.073	-0.011	-0.011	0.008	-0.006	0.11	-0.015	-0.003	-0.013	-0.017	0.06	0.013	0.001	-0.012
GNB1 (UniProt P62873)	-0.048	0.124	-0.016	-0.081	0.008	-0.037	-0.072	0.05	-0.038	-0.287 (active)	-0.095	0.029	-0.023	-0.028	-0.011	0.007	0.003	-0.023	-0.011	-0.128
HAUS6 (UniProt Q7Z4H7)	0.004	0.092	0.025	0.012	-0.068	0.015	-0.063	0.014	0.01	0.022	-0.043	-0.084	0.008	0.031	-0.004	0.031	-0.025	0.03	0.019	0.017
ITPKA (UniProt P23677)	-0.007	0.019	0.041	-0.105	-0.065	-0.03	0	0.054	0.013	-0.045	-0.001	-0.194	-0.017	0.017	0.015	-0.021	0.375 (active)	-0.004	0	0.011
HNRNPUL1 (UniProt Q9BUJ2)	-0.042	0.005	-0.004	-0.032	0.005	0.034	0.017	0.019	0.041	0.014	0.006	0.01	-0.011	0.002	-0.027	0.003	-0.003	-0.012	0.007	-0.015
GRK2 (UniProt P25098)	-0.019	0.016	-0.006	-0.08	-0.05	0.003	-0.054	-0.016	-0.009	0.01	0.001	-0.08	0.068	0.106	0.044	0.001	0.086	-0.042	0.066	-0.041
